In PubChem BioAssay one finds composite z-score, z-score and composite Z-score data, which are given here for five compounds.

Molecules are shown by their SMILES. Calls of active or inactive are those of the source.

The subject of assay [1] is Human papillomavirus type 1a protein E7 (residues 44-93). The experiment in a line: HPV1a E7 fragment binders on microarrays, primary screen, biochemical, small-molecule microarray, residues 44-93, 635 nm fluorescence (AID 1108).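 Further: E7 fragment applied at 1 µg/mL in TBST for 1 h at 4 C; score combines spot fluorescence with its signal to noise ratio.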 The following applies: small-molecule microarray binding, fluorescence 635 nm; higher = more signal.
Assay [2] in a line: modulators of HCV replicon luciferase signal, primary screen, HCV replication inhibitor project, Huh7 cells, luciferase reporter (AID 1109).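 Further: huh7 hepatoma cells harbouring a luciferase neomycin HCV replicon reporter; luciferase luminescence as measure of HCV replicon replication; test concentration not given here.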 The following applies: 48 h, higher = more signal. (In antiviral work, replicon cells carry a viral genome segment that copies itself.)
The target in assay [3] is Left-right determination factor 2 (Homo sapiens) (UniProt O00292). The experiment in a line: LEFTY2 binders on small-molecule microarrays, primary screen, biochemical, small-molecule microarray, 635 nm fluorescence scan (AID 1110). As to conditions: LEFTY2 binding, higher = more signal.
In assay [4] the target is Calmodulin-1 (Homo sapiens) (UniProt P0DP23). The experiment in a line: CALM1 binders on microarrays, EGTA buffer, profiling panel, biochemical, small-molecule microarray, Cy5-labelled CALM1 (AID 1111).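 Further: labelled calmodulin applied in Tris saline Tween buffer holding calcium plus EGTA and DTT.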 As to conditions: Cy5-CALM1 binding fluorescence, higher = more signal.
For assay [5] the target is unchanged. Briefly: calcium-bound CALM1 binders on microarrays, profiling panel, artefact control for SMM control-protein annotation, biochemical, small-molecule microarray, Cy5-labelled CALM1, plus calcium (AID 1112).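 Further: score merges spot fluorescence with signal to noise from triplicate slides.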 As to conditions: Cy5-CALM1 binding fluorescence, higher = more signal.
A short description of assay [6]: small-molecule microarray binders of probe aWnt5a, primary screen, biochemical, biotinylated probe, 635/667 nm fluorescence (AID 1113).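 Further: score merges 667 nm fluorescence intensity with signal-to-noise per printed feature.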 The following applies: higher = more signal.
The nature of assay [7]: small-molecule microarray binders of probe aShh, primary screen, biochemical, biotinylated probe, 635/667 nm fluorescence (AID 1114).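 Further: probe is biotin-labelled aShh protein from a stem cell growth factor screen; measures binding of labelled protein to compounds printed on the slide; score merges feature fluorescence at 667 nm with signal-to-noise.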 The following applies: higher = more signal.
Assay [8] can be described thus: small-molecule microarray binders of probe aNog, primary screen, biochemical, biotinylated probe, 635/667 nm fluorescence (AID 1115).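 Further: probe is biotinylated aNog protein used at 0.15 µg/mL for 1 h at 4 C; z-score combines 667 nm fluorescence of each spot with its signal to noise.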 The following applies: higher = more signal.
Assay [9] concerns the target Torsin-1A-interacting protein 1 (Homo sapiens) (UniProt Q5JTV8). The experiment in a line: LAP1 binders from COS7 cell lysate, primary screen, small-molecule microarray, 635/667 nm fluorescence (AID 1116). The following applies: COS7-hLAP1 lysate binding, 635 nm fluorescence, higher = more signal.
Assay [10] addresses Alpha-bungarotoxin (Bungarus multicinctus) (UniProt P60615). Briefly: alpha-bungarotoxin binders on microarray, profiling panel, artefact control for SMM control protein annotation, biochemical, small-molecule microarray, Alexa647 label, 635/667 nm fluorescence (AID 1117). As to conditions: alpha-BTX-A647 binding fluorescence, higher = more signal.
The next assay deals with Albumin (Bos taurus) (UniProt P02769). The experiment in a line: bovine serum albumin binders on microarray, profiling panel, artefact control for SMM control protein annotation, biochemical, small-molecule microarray, Alexa647 label, 635/667 nm fluorescence (AID 1118).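 Further: score merges 667 nm emission intensity and signal-to-noise per printed compound spot.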 The following applies: BSA-A647 binding, fluorescence 635 nm, higher = more signal.
Assay [11] in a line: small-molecule microarray binders of probe aXIP, primary screen, biochemical, NeuroSMM set, 635/667 nm fluorescence (AID 1119).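 Further: probe is the protein aXip251-270 applied at 1 µg/mL to compound-printed slides; binding of probe to printed compounds measured as 667 nm fluorescence plus signal to noise.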 As to conditions: higher = more signal, called active from +8 up or from −8 down.
Assay [12] can be described thus: small-molecule binders of probe aNOTCH3, primary screen, biochemical, small-molecule microarray, 635/667 nm fluorescence (AID 1120).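 Further: probe is a biotin-tagged antibody raised against NOTCH3 rather than NOTCH3 protein; score merges spot fluorescence near 667 nm with spot signal to noise.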 The following applies: higher = more signal.
The nature of assay [13]: small-molecule binders of probe aNOTCH2, primary screen, biochemical, small-molecule microarray, 635/667 nm fluorescence (AID 1121).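 Further: score merges feature fluorescence read at 667 nm with its signal to noise.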 The following applies: higher = more signal.
Assay [14] deals with Carbonic anhydrase 2 (Homo sapiens) (UniProt P00918). The experiment in a line: CAII small-molecule binders, profiling panel, biochemical, small-molecule microarray, Alexa647-labelled CAII (AID 1122). As to conditions: CAII-A647 binding fluorescence, higher = more signal.
The nature of assay [15]: COS7 lysate on small-molecule microarray, probe aHis, 635 nm (AID 1123).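 Further: z-score combines 667nm fluorescence intensity with signal-to-noise per printed compound spot.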 The following applies: COS7 cell lysate, fluorescence, higher = more signal.
A short description of assay [16]: compound binding in COS7 lysate, probe aLAP1, primary screen, cell lysate, small-molecule microarray (AID 1124).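 Further: lysate comes from COS7 cells expressing LAP1 and is applied at 0.3 µg/mL; score merges spot fluorescence near 667 nm with signal-to-noise over triplicate slides.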 The following applies: probe aLAP1, fluorescence, higher = more signal.
The subject of the next assay is Sam68 (KHDRBS1). Briefly: Sam68 small-molecule binders, primary screen, biochemical, small-molecule microarray, 635 nm fluorescence (AID 1125).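 Further: score merges 667 nm channel intensity with signal to noise over triplicate slides.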 As to conditions: small-molecule microarray binding, higher = more signal.
Assay [17] has as its system Chordin-like protein 2 (CHRDL2). The experiment in a line: CHRDL2 small-molecule binders, primary screen, biochemical, small-molecule microarray, 635 nm fluorescence (AID 1126).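 Further: printed compound slides probed with Chrdl2 protein at 4 µg/mL for 1 h at 4 C; score merges 667 nm emission intensity with signal to noise over three replicate slides.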 The following applies: small-molecule microarray binding, fluorescence 635 nm; higher = more signal.
Assay [18] addresses Concanavalin-A (Canavalia ensiformis) (UniProt P02866). The experiment in a line: ConA small-molecule binders, primary screen, artefact control for SMM control protein annotation, biochemical, small-molecule microarray, Alexa647 label, 635 nm (AID 1127).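 Further: z combines 667 nm emission intensity with signal-to-noise across three replicate slides.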 The following applies: ConA-A647 binding fluorescence, higher = more signal.

Sequence of Torsin-1A-interacting protein 1 (Homo sapiens) (Q5JTV8 whole entry, looked up): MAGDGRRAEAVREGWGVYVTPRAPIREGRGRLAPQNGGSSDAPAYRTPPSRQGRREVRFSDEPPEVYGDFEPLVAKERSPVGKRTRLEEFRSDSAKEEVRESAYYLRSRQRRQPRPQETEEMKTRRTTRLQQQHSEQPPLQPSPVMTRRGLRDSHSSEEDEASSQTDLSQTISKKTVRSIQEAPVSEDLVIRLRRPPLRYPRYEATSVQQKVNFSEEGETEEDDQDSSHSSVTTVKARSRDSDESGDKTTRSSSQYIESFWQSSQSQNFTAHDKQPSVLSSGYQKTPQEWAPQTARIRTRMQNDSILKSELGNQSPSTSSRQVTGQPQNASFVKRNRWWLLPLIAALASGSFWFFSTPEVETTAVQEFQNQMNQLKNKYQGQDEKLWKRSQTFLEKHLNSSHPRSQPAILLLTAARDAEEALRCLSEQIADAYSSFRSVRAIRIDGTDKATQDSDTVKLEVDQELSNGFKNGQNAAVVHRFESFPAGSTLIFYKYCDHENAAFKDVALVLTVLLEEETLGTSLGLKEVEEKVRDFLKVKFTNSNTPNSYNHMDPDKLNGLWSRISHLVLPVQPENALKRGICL
Sequence of Alpha-bungarotoxin (Bungarus multicinctus) (P60615 whole entry, looked up): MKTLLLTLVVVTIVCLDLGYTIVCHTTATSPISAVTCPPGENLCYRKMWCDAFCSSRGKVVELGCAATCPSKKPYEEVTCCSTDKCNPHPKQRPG
Sequence of Albumin (Bos taurus) (P02769 whole entry, looked up): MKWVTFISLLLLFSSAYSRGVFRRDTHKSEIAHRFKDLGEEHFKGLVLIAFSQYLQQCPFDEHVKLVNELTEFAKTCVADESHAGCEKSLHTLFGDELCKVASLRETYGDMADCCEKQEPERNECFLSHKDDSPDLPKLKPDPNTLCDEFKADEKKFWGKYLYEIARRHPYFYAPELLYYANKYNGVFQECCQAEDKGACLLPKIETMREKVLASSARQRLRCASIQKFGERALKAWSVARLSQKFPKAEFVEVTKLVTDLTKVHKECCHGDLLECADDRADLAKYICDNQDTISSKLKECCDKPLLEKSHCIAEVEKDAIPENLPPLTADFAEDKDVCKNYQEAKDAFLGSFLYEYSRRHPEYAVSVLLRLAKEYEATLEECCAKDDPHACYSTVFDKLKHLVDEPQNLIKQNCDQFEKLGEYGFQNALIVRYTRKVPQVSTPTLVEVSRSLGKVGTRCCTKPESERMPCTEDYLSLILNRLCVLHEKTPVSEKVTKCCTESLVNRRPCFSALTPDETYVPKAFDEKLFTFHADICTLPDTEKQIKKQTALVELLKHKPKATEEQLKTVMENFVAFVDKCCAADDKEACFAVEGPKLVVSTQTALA
Sequence of Left-right determination factor 2 (Homo sapiens) (O00292 whole entry, looked up): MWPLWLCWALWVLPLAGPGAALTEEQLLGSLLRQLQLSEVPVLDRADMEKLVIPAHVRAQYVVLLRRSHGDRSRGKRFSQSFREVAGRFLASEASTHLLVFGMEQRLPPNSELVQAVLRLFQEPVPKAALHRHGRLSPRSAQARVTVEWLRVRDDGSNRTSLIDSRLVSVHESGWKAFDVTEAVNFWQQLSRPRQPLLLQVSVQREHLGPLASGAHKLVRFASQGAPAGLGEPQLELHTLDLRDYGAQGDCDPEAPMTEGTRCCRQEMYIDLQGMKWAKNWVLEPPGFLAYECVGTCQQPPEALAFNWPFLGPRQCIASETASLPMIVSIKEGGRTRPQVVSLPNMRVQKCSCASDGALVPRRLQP
Sequence of Concanavalin-A (Canavalia ensiformis) (P02866 whole entry, looked up): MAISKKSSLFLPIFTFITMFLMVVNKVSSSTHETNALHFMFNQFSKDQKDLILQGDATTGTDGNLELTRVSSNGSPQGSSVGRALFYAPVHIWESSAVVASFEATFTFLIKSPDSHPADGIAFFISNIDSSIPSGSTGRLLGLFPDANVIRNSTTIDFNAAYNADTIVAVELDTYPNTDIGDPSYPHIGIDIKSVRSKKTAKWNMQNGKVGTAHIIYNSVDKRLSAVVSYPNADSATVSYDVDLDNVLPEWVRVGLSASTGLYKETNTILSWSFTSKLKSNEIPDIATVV

`CCOC(=O)C1=CC[C@@H](c2ccc(N(CC)CC)cc2)N(S(=O)(=O)c2ccc(C)cc2)[C@H]1c1ccc([N+](=O)[O-])cc1`: the composite z-score in assay [1] was 1.24; in assay [3], -1.76; in assay [4] it was 0.863; in assay [5], -0.378; in assay [6], -0.0472; in [7] it was -0.0035. In addition, the composite z-score in assay [8] is 0.587; in assay [9] it was 0.923; in assay [10], 0.274; with Albumin (Bos taurus), 0.682; in [12] it was 0.0116; in assay [13] it was -0.0097. For the same compound, the composite z-score is 0.473 in assay [14]; -0.507 in assay [15]; 0.769 in assay [16]; 0.317 in the assay on Sam68 (KHDRBS1); -0.724 in [17]; 0.588 in assay [18]. The z-score in [2] is -0.83. In assay [11], the composite Z-score was 0.38 (inactive).
Regarding `CCCNC(=O)[C@@H]1c2ccccc2C(=O)N(CC23CC4CC(CC(C4)C2)C3)[C@H]1c1ccc(CO)cc1`, the composite z-score in [1] turned out to be 0.772; in assay [3], 1.03; in assay [4], 0.992; in assay [5], 0.489; in assay [6] it was 0.189; in assay [7] it was 0.265. For the same compound, the composite z-score in assay [8] amounted to 0.697; in assay [9], 0.986; in assay [10] it was 0.88; with Albumin (Bos taurus), 0.472; in assay [12], 0.0702; in assay [13], 0.0521. In addition, the composite z-score in assay [14] worked out at 0.395; in assay [15], 1.98; in assay [16], 0.12; with Sam68 (KHDRBS1), 1.29; in [17] it was 0.781; in assay [18] it was 1.09. Further, the z-score in assay [2] was -1.15. Also, the composite Z-score in [11] was 0.39 (inactive).
`[N-]=[N+]=NCc1ccccc1C[C@]1(C(=O)NCCN2CCOCC2)N=C(c2ccc(OCCCO)cc2)O[C@H]1c1ccccc1`: the composite z-score in [1] is 1.45; in [3] it was -0.481; in [4], 0.835; in [5] it was -0.401; in [6], 0.0215; in assay [7], 0.131. For the same compound, the composite z-score is -0.465 in assay [8]; 1.46 in assay [9]; 1.16 in assay [10]; 0.528 in the assay with Albumin (Bos taurus); 0.408 in [12]; -0.126 in assay [13]. Besides, the composite z-score in assay [14] is 0.668; in assay [15], 1.78; in assay [16], 0.488; with Sam68 (KHDRBS1) it was 1.3; in assay [17], -1.03; in assay [18], 0.885. Further, in assay [2], the z-score was -2.64. For the same compound, the composite Z-score in assay [11] is 0.356 (inactive).
Regarding `COC(=O)[C@@]1(Cc2ccc(F)cc2)[C@H]2c3cc(C(=O)N4CCCC4)n(Cc4ccccc4)c3C[C@H]2CN1C(=O)c1ccccc1`, the composite z-score in assay [1] is 1.07; in assay [3], -0.253; in assay [4], 1.98; in assay [5] it was 0.666; in [6], -0.0843; in assay [7], -0.367. Besides, the composite z-score in assay [8] was -0.357; in [9] it was 1.56; in [10], 0.657; with Albumin (Bos taurus), 0.946; in assay [12], 0.23; in assay [13] it was 0.0291. For the same compound, the composite z-score in [14] is 0.793; in assay [15], 2.25; in assay [16], 0.65; in the assay on Sam68 (KHDRBS1) it was 0.253; in assay [17], -1.32; in assay [18] it was 0.428. In [2], this compound returned a z-score of -2.41. The composite Z-score in assay [11] is 1.06 (inactive).
`Cc1ccc(S[C@]2(C(=O)O)CC(=O)N(C3CCCCC3)[C@@H]2c2ccc(CO)cc2)cc1`: the composite z-score in assay [1] was 0.755; in assay [3], -0.442; in assay [4], 0.381; in assay [5], -1.39; in [6], 0.0581; in assay [7], 0.428. The composite z-score was 1.1 in assay [8]; 0.578 in assay [9]; 0.842 in assay [10]; 0.242 in the assay with Albumin (Bos taurus); -0.398 in [12]; 0.0394 in assay [13]. Moreover, the composite z-score in assay [14] is 0.714; in assay [15], 1.29; in assay [16], 0.975; in the assay on Sam68 (KHDRBS1) it was 1.31; in [17] it was -0.134; in [18], 1.16. Besides, the z-score in assay [2] was -1.2. In addition, the composite Z-score in [11] was 0.842 (inactive).
